Measurements from ChEMBL document CHEMBL1157539, “Thousands of chemical starting points for antimalarial lead identification” (Nature, 2010).
Values joined by “and” are separate entries in the source; they are usually repeats but may differ in a detail not shown here. Identical values can stand only once.

What follows are compounds tested on Plasmodium falciparum (assay: GSK_TCMDC: Inhibition of Plasmodium falciparum 3D7 in whole red blood cells, using parasite LDH activity as an index of growth. Test compounds present at 2uM).
Assay type: functional

SMILES | Inhibition
CNCCNCc1ccc(-c2ccc(-c3nc4cc(F)ccc4[nH]3)s2)cc1.O=C(O)C(F)(F)F | 99%
c1ccc(C(c2ccccc2)N2CCN(C(c3cccnc3)c3nnnn3C3CCCC3)CC2)cc1 (stereo not given) | 83%
COc1cc(NC(=O)c2ccc(-c3ccc(C(C)=O)cc3)s2)ccc1OCCN1CCCC1 | 100%
Cc1cccc2nc(-c3cccc(-c4ccc(C(=O)N5CCCCC5C(C)O)cc4)c3)[nH]c12 (stereo not given) | 100%
O=c1nc2[nH]c3ccccc3n2c(=O)[nH]1 | 95%
Cc1nnsc1C(=O)Nc1ccc(-c2cccc(-c3nc4cccc(C)c4[nH]3)c2)cc1 | 98%
CCCCOc1ccc(C(O)C(CN2CCCCC2)c2ccccc2)cc1 (stereo not given) | 90%
CCCc1c(Cl)cc(CNCCCNc2nc3ccncc3[nH]2)cc1Cl | 98%
CN1CCC(NCc2ccc(-c3ccc(S(=O)(=O)NCc4ccccc4)s3)cc2)CC1.O=C(O)C(F)(F)F | 99%
COc1ccc2nccc(N(C)CC3(O)CCN(CC(O)c4ccc5c(c4)NC(=O)CS5)CC3)c2n1.Cl (stereo not given) | 100%
CCC(CC)(Cc1ccccc1)NC(=O)[C@H](Cc1ccc(OC)c(OC)c1)Nc1ccc(C#N)c2ccccc12.O=C(O)C(F)(F)F | 90%
Cc1cc(-c2ccc3c(c2)CCN(CCC2CCC(NC(=O)/C=C/c4ccccc4F)CC2)CC3)on1.Cl (stereo not given) | 94%
CCCCCCCN(Cc1ccc(OC(C)(C)C(=O)OCC)cc1)C(=O)Nc1ccccc1OC(F)(F)F | 95%
O=C(Nc1cccnc1)c1ccc(-c2cc3ccncc3cc2OC2CCNCC2)s1 | 97%
CCCNC(=O)Nc1cc2cc(-c3cccc(CN4CCCCC4)c3)ccc2n2c(C)nnc12 | 100%
Cc1[nH]c(C)c(-c2ccc(C#Cc3ccc(F)cc3F)cc2)c(=O)c1Br | 97%
COc1cc(Cc2cnc(N)nc2N)cc(OC)c1OCCCCCN1C(=O)c2ccccc2C1=O | 97%
O=C(Nc1ccc(Cl)c(C(F)(F)F)c1)Nc1ccc(Cl)c(C(F)(F)F)c1 | 94%
Cc1ccc(O)cc1Nc1ccnc2cc(-c3ccccc3)ccc12.Cl | 100%
O=C(C=Cc1ccc(Cl)c(Cl)c1)NCCCCCN1CCC(CCNS(=O)(=O)c2ccc(Br)cc2)CC1 | 91%

SMILES | Inhibition
CC(C)NCc1cccc(-c2cccc(NC(=O)c3cccc(Cl)c3)c2)c1.O=C(O)C(F)(F)F | 98%
COc1ccc2ncc(F)c(CCN3CC(O)C(CNCc4ccc5oc(=O)ccc5c4)C3)c2n1.Cl (stereo not given) | 89%
Cc1[nH]c(C)c(C(F)(F)F)c(=O)c1-c1ccc(Oc2ccc(OC(F)(F)F)cc2)cc1 | 97%
COc1ccc2c(NN=Cc3ccc(Cl)cc3)ccnc2c1 | 100%
Cc1cc2c(cc1Cl)N(C(=O)Nc1cc(F)cc(-c3cncnc3)c1)CC2 | 96%
NS(=O)(=O)c1cncc(-c2ccc3nccc(-c4cn[nH]c4)c3n2)c1 | 99%
Fc1ccc2[nH]c(-c3ccc(-c4cccc(CN5CCCCC5)c4)cc3)nc2c1.O=C(O)C(F)(F)F | 100%
Cc1[nH]c(C)c(-c2ccc(-c3ccc(C(F)(F)F)cc3C(F)(F)F)nc2)c(=O)c1Br | 97%
Cc1cc(C)c(C)c(S(=O)(=O)N2CCCCC(c3ccc(F)c(F)c3)=N2)c1C | 86%
CC(Cc1ccc(OCC(=O)NCC2CCN(CCc3cccc(Cl)c3)CC2)cc1)NCCc1cccc(Cl)c1.Cl (stereo not given) | 96%
CC(Cc1ccc(NC(=O)c2ccc(CNCCCCc3ccccc3)cc2)cc1)NCCc1cccc(Cl)c1.Cl (stereo not given) | 100%
O=C1COC2(CN1C1CCN(Cc3ccc(O)c(Cl)c3)C1)c1ccccc1-c1ccccc12.O=CO (stereo not given) | 93%
O=C(Cc1cn(-c2ccccc2)nc1-c1ccc(Cl)cc1)Nc1nccs1 | 88%
O=C(/C=C/c1ccc(Cl)c(Cl)c1)NCCCCCN1CCC(c2c[nH]c3ccccc23)C(O)C1 (stereo not given) | 96% and 99%
Cc1cc(CN2CC[C@H](NC(=O)c3ccc(Cl)c(Cl)c3)C2)ccc1OC1CCN(C)C1.O=C(O)C(F)(F)F (stereo not given in full) | 100%
Cc1nc2nc(N)nc(N)c2c(C)c1Cc1ccc(C(N)=O)cc1.Cl | 97%
N=C(N)c1ccc(Nc2nccc(Nc3nc(-c4ccccc4)cs3)n2)cc1.O=C(O)C(F)(F)F | 96%
c1cn(CCCNc2ncc(-c3ccsc3)c(-c3nccs3)n2)cn1 | 94%
COc1cc2nc(N3CCC(CNC(=O)c4cccc5cc[nH]c45)CC3)nc(N)c2cc1OC | 98%
COc1ccc(NC(=O)c2cc(-c3ccc(NC(C)=O)cc3)cnc2N)cc1 | 98%
